Laboratory results taken from PubChem BioAssay (NCATS).
Inconclusive results are not listed. Active and inactive are the calls of the source. Unless noted, calls follow the shape of the dose curve; as a rule, active = well fitted curve in the direction sought with a large enough effect; inconclusive = small, poorly fitted or top-dose-only effect, or another doubt; inactive = no such curve, though single readings can be large; an effect the other way counts as inactive or inconclusive.

Columns and labels:
[1] = biological target: Thioredoxin reductase 1, cytoplasmic (Rattus norvegicus) (UniProt O89049); test: qHTS Assay for Substrates of Mammalian Selenoprotein Thioredoxin Reductase 1 (TrxR1) (AID 488772);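 also: series mostly up to about 57 µM; a drop in NADPH fluorescence below the no-compound background marks a TrxR1 substrate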
How it was run: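 In this dual-purpose format, potential substrates are identified from the first fluorescence read after selenite addition, not from the 8-minute delta. Rat enzyme is preincubated with NADPH and then with compound at ~22 deg C.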

[2] = biological target: Thioredoxin reductase 1, cytoplasmic (Rattus norvegicus) (UniProt O89049); test: qHTS Assay for Inhibitors of Mammalian Selenoprotein Thioredoxin Reductase 1 (TrxR1) (AID 488773);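 also: drop in NADPH fluorescence over an 8 min run after selenite addition; series mostly up to about 57 µM; nearly all actives have a fitted effect of over 40% in size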
How it was run: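 Inhibition is scored from the loss of NADPH fluorescence between first and last reads of an 8-min kinetic run. Selenite (400 uM) was the substrate, added after 15 min compound preincubation at room temperature.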

[3] = biological target: Flap endonuclease 1 (Homo sapiens) (UniProt P39748); test: qHTS Validation Assay for the Inhibitors of Human Flap endonuclease 1 (FEN1) (AID 488816)
How it was run: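 qHTS format: compounds and 10 nM FEN1 incubated 15 min at room temperature before adding 50 nM substrate. Cleavage followed by reads at 0 and 15 min; normalized data fitted to a four-parameter Hill curve.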

[4] = biological target: M-phase phosphoprotein 8 (Homo sapiens) (UniProt Q99549); test: qHTS Validation Assay for Inhibitors for MPP8 Chromodomain Interactions with Methylated Histone Tails (AID 488949);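 also: AlphaScreen signal from MPP8 chromodomain bound to biotinylated H3K9me3 peptide; top concentration of the series differs between compounds; nearly all actives have a fitted effect of over 55% in size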
How it was run: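 AlphaScreen proximity signal from streptavidin donor and Ni-chelate acceptor beads (10 ug/mL each) reported binding of MPP8 to trimethyl-K9 H3(1-18) peptide, both at 50 nM. The complex formed 30 min before a 30 min compound exposure at room temperature, in PBS pH 7.4.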

[5] = biological target: Methanococcus maripaludis chaperonin (MmCpn) (UniProt Q6LX38); test: High-Throughput Screening for Modulators of Cytosolic Chaperonin Activity: MmCpn Primary Screen (AID 488978);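 also: 50 nM MmCpn enzyme hydrolysing 30 µM ATP at 37 °C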
How it was run: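 ATPase activity of 50 nM MmCpn was assayed with 30 uM ATP, 10 minutes at 37C, after a 5 min compound preincubation at room temperature. ADP production was read as HTRF emission at 590 and 665 nm.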

[6] = biological target: D(1A) dopamine receptor (Homo sapiens) (UniProt P21728); test: HTS Assay for Allosteric Agonists of the Human D1 Dopamine Receptor: Primary Screen for Agonists (AID 488981)
How it was run: (§1)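 Calcium flux in an inducible, force-coupled HEK293 Trex D1 line (overnight at 30 C): agonist mode is the 180 s kinetic read after compound; potentiator mode is the following 180 s read after dopamine at EC20.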

[7] = biological target: D(1A) dopamine receptor (Homo sapiens) (UniProt P21728); test: HTS Assay for Allosteric Agonists of the Human D1 Dopamine Receptor: Primary Screen for Potentiators (AID 488982)
How it was run: as §1

[8] = biological target: D(1A) dopamine receptor (Homo sapiens) (UniProt P21728); test: HTS Assay for Allosteric Agonists of the Human D1 Dopamine Receptor: Primary Screen for Antagonists (AID 488983);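 also: calcium flux response to an EC80 dopamine challenge measured with no-wash dye; nearly all actives have a fitted effect of over 65% in size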
How it was run: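 Kinetic fluorescence at 1 cycle/sec tracked intracellular calcium in force-coupled, tetracycline-inducible HEK293 T-REx D1 cells. Loss of response to an EC80 dopamine dose, given 180 s after compound, marked antagonists.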

[9] = Validation screen for small molecules that induce genotoxicity in human embryonic kidney (HEK293T) cells expressing luciferase-tagged ELG1 (AID 493106)
How it was run: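 Cells were dispensed at 2,000 per well, then 23 nL compound or DMSO was pinned in. After 16 hr at 37 °C and 5% CO2, ONE-Glo reagent was added. Luciferase activity was measured following 30 min at room temperature.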

[10] = qHTS for Inhibitors of Cell Surface uPA Generation: Validation Assay (AID 493164);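 also: RAW 264.7 macrophage cells exposed to compound for 18 h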
How it was run: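 ATP-Lite luminescence read-out: ATP remains high when uPA activity-dependent LF translocation into the cytoplasm is blocked. RAW 264.7 cells, 18 h compound exposure at 37 C; 7-point titration, 2.45 nM to 38.3 uM final.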

[11] = biological target: Peptidyl-prolyl cis-trans isomerase NIMA-interacting 1 (Homo sapiens) (UniProt Q13526); test: qHTS Validation Assay to Find Inhibitors of Pin1 (AID 504536; active = well fitted inhibition curve with a large enough effect in the polarisation, with a control signal flat, not every such curve was filed as active; the % refers to the polarisation)
How it was run: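 Fluorescence polarization competition: compounds (titration) displace HiFluor-488-labeled Pin1-1b peptide from Pin1 (0.3 uM final) in pH 7.5 HEPES buffer with DTT, 10 min at room temperature; %Activity normalized to no-enzyme wells, curves fitted.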

[12] = biological target: Phosphoglycerate kinase, glycosomal (Trypanosoma brucei brucei) (UniProt P07378); test: qHTS Validation Assay to Find Inhibitors of Phosphoglycerate Kinase (AID 504547)
How it was run: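 Luminescence end-point (Kinase-Glo Plus, 10 min) after a 60 min room-temperature coupled reaction. GAPDH at 100nM final supplies 1,3-BPG to PGK. Buffer: 100mM TEA pH 7.6, 5mM MgCl2, 0.01% Tween-20. Wells lacking PGK served as controls.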

[13] = biological target: phosphoglycerate mutase (Leishmania major) (UniProt Q4Q090); test: qHTS Validation Assay to Find Inhibitors of Phosphoglycerate Mutase (AID 504548);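 also: end-point luminescence from Kinase-GloPlus after the PGAM reaction; series mostly up to about 58 µM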
How it was run: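 L. major PGAM (1.25nM final) was added to substrate buffer and pinned compound, incubated 45 minutes at room temperature, then Kinase-GloPlus added; luminescence read after 10 minutes. Buffer: 100 mM TEA pH 7.6, 5 mM MgCl2, 0.01% Tween-20.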

[14] = biological target: Ubiquitin carboxyl-terminal hydrolase 1 (Homo sapiens) (UniProt O94782); test: Inhibitors of USP1/UAF1: Pilot qHTS (AID 504865);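 also: rhodamine fluorescence freed from ubiquitin-rhodamine substrate followed over time; top concentration of the series differs between compounds; nearly all actives have a fitted effect of over 35% in size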
How it was run: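 Deubiquitinase activity followed as kinetic rhodamine fluorescence release from 150 nM Ub-Rho. 1 nM USP1/UAF1 with compound, after 15 min room-temperature preincubation, in HEPES pH 7.8 buffer containing TCEP, EDTA, BSA and Tween-20.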

[15] = biological target: Glutaminase kidney isoform, mitochondrial (Homo sapiens) (UniProt O94925); test: qHTS for Inhibitors of Glutaminase (GLS): LOPAC Validation (AID 624146);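 also: glutamate product detected by oxidase and peroxidase coupled Amplex red fluorescence gain; series mostly up to about 46 µM; nearly all actives have a fitted effect of over 60% in size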
How it was run: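 hKGA in 45 mM KH2PO4 pH 8.2, 0.02% Tween-20 with pin-transferred compounds; 1 mM L-glutamine (stock) plus glutamate oxidase/HRP/Amplex Red coupling added. Fluorescence read initially and after 30 min at RT.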

[16] = qHTS of Trypanosoma Brucei Inhibitors: LOPAC Validation (AID 624147)
How it was run: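 Activity of T. brucei pyruvate kinase was followed by Kinase-Glo Plus luminescence after the enzyme reacted 45 min at room temperature with 130 uM ADP (final) and substrate. Test compounds were added before ADP at multiple concentrations.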

[17] = biological target: Glucagon-like peptide 1 receptor (Homo sapiens) (UniProt P43220); test: qHTS of GLP-1 Receptor Agonists: LOPAC Validation (AID 624148);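 also: luminescence from a luciferase reporter switched on by cAMP; higher luminescence signal means agonism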
How it was run: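 Agonism scored as increased luciferase luminescence driven by cAMP in HEK293 clones carrying GLP-1R. Cells settled 12 hours, received compound for 4-6 hr at 37 deg C, 5% CO2, and were read after 12 min detection reagent at RT.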

[18] = qHTS of Nrf2 Activators: LOPAC Validation (AID 624149)
How it was run: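 Cells (AREc32_Fluc) are plated at 1000 per well in OPTI-MEM containing 5% FBS and left overnight. Compounds are pinned in and incubated 24 hr at 37 deg C, and firefly luciferase is detected with Steady-Glo.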

[19] = HTS Assay for Allosteric Antagonists of the Human D2 Dopamine Receptor: Hit Validation in HTRF (AID 624455);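 also: stable D1 dopamine receptor cell line scored for blocking the D1 response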
How it was run: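 Inhibition of the D1-mediated response is measured by HTRF in cells that stably express the D1 dopamine receptor. Compounds reaching this step are hits from calcium-flux antagonism testing at EC80 dopamine in inducible Hek293 Trex D2 cells.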

Measured: Potency

Sequence of D(1A) dopamine receptor (Homo sapiens) (P21728 whole entry, looked up): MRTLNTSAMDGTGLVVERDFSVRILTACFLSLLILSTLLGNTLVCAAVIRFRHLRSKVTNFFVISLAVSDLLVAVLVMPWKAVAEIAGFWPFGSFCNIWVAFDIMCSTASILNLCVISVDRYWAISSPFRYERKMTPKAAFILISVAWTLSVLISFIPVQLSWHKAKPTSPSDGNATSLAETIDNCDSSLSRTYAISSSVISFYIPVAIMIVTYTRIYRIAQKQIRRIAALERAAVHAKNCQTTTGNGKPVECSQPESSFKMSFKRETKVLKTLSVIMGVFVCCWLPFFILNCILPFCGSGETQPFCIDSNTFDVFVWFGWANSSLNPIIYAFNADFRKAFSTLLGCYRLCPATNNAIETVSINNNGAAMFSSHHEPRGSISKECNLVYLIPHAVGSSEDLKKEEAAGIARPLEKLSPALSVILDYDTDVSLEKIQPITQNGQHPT
Sequence of Thioredoxin reductase 1, cytoplasmic (Rattus norvegicus) (O89049 whole entry, looked up): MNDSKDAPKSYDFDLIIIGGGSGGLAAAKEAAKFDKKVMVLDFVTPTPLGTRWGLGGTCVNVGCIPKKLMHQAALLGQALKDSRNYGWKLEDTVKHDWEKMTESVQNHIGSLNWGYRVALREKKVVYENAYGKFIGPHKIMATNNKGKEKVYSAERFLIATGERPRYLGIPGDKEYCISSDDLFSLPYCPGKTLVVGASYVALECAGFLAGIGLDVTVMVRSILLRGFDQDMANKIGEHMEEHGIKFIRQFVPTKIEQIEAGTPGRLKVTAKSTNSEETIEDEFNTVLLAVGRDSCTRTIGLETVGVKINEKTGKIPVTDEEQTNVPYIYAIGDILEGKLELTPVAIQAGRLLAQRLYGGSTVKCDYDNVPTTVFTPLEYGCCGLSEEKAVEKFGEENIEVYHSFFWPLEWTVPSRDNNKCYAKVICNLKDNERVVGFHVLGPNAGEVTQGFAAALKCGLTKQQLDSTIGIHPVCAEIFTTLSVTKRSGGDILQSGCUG
Sequence of M-phase phosphoprotein 8 (Homo sapiens) (Q99549 whole entry, looked up): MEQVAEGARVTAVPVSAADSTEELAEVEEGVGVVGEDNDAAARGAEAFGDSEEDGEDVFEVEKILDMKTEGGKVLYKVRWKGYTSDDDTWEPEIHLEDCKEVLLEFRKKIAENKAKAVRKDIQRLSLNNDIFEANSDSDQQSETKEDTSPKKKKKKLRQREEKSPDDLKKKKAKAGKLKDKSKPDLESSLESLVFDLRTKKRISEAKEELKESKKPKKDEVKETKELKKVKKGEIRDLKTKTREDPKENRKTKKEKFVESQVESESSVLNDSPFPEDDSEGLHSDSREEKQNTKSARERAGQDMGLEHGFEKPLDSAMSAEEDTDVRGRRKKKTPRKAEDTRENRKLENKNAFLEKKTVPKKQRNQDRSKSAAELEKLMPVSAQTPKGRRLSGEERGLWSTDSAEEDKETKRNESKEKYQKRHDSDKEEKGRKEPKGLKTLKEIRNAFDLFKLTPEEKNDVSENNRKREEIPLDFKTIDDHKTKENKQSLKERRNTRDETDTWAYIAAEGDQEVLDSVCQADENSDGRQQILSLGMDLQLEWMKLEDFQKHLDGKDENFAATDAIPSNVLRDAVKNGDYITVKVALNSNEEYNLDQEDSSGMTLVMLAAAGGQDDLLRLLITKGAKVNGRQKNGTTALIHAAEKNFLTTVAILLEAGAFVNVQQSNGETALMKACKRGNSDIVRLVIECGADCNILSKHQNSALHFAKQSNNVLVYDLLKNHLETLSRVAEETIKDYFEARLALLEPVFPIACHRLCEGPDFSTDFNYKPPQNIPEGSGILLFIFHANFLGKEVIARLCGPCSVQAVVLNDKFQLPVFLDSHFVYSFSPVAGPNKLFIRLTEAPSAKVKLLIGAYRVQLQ
Sequence of Glucagon-like peptide 1 receptor (Homo sapiens) (P43220 whole entry, looked up): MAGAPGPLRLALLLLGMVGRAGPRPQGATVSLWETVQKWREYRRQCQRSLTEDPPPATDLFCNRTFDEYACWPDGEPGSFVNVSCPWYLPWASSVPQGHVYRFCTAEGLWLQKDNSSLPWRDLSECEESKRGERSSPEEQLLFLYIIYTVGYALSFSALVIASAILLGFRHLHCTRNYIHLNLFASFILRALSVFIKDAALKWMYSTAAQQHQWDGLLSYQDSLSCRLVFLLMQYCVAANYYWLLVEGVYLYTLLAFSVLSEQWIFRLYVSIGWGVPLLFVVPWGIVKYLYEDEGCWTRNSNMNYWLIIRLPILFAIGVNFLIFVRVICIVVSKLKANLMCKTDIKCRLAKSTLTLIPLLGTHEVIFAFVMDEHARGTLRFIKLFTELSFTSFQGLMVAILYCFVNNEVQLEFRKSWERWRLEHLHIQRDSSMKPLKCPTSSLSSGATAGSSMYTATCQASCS
Sequence of Glutaminase kidney isoform, mitochondrial (Homo sapiens) (O94925 whole entry, looked up, canonical isoform): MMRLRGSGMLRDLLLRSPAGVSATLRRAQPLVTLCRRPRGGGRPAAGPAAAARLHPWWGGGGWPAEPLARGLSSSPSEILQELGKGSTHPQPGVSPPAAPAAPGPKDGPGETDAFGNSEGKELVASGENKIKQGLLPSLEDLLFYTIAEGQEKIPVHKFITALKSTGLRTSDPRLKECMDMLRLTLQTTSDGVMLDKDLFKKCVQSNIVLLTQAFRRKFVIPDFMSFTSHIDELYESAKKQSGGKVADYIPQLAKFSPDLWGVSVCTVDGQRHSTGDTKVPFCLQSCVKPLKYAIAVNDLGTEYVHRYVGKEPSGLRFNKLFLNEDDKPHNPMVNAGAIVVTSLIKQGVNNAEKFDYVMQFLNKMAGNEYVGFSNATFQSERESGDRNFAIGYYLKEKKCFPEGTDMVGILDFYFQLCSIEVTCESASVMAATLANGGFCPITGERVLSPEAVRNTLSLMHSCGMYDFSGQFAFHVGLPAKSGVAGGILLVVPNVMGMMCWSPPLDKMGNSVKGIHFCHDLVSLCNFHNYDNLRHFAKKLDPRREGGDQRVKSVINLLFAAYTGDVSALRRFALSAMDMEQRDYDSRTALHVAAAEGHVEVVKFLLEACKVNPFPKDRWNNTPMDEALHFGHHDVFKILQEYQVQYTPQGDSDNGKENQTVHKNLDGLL
Sequence of Ubiquitin carboxyl-terminal hydrolase 1 (Homo sapiens) (O94782 whole entry, looked up): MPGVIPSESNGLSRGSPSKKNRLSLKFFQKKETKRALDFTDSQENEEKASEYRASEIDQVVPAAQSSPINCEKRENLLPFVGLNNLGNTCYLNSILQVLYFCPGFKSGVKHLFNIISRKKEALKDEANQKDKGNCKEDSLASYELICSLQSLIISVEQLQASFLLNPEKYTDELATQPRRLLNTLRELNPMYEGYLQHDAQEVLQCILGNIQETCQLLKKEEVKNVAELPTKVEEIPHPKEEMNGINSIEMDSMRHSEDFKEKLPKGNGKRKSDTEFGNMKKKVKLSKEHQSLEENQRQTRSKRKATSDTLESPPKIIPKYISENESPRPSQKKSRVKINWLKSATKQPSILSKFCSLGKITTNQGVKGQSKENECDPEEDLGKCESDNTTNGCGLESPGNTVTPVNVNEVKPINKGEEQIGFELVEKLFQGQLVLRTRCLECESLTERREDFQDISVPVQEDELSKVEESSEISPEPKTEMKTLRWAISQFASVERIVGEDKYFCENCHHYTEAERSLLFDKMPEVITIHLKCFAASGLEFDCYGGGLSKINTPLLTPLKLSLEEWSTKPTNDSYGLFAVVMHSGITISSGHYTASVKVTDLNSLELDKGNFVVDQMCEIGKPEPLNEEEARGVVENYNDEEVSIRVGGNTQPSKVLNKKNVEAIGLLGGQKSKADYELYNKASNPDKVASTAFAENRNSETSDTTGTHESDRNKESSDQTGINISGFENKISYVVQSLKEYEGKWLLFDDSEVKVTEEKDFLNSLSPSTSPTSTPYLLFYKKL
Sequence of Phosphoglycerate kinase, glycosomal (Trypanosoma brucei brucei) (P07378 whole entry, looked up): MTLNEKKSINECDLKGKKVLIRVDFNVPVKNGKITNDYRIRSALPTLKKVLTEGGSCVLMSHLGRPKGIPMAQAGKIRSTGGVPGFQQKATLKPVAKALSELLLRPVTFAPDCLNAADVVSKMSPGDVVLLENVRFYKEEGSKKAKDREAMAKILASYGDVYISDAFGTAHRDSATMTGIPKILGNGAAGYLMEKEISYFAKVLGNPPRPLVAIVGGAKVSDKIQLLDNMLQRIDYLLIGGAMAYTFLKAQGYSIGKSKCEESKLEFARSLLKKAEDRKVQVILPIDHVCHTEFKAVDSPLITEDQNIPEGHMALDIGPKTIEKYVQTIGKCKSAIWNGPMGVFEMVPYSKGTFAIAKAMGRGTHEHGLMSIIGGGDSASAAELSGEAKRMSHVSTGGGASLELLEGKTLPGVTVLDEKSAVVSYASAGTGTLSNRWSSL
Sequence of Methanococcus maripaludis chaperonin (MmCpn) (Q6LX38 1-543): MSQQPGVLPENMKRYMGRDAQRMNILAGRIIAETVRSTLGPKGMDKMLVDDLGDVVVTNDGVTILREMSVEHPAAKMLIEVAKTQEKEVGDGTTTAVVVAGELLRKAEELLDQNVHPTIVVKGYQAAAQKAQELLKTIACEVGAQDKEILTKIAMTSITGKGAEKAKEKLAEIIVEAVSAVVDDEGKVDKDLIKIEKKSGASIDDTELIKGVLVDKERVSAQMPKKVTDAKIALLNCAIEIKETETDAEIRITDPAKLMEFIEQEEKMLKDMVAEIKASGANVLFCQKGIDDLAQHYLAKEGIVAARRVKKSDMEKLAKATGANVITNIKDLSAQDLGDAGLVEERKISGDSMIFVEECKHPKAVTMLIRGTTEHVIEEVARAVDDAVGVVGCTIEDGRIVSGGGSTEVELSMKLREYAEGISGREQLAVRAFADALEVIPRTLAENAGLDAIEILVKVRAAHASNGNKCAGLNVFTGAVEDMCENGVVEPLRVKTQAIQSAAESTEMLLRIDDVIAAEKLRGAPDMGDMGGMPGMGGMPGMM
Sequence of Peptidyl-prolyl cis-trans isomerase NIMA-interacting 1 (Homo sapiens) (Q13526 whole entry, looked up): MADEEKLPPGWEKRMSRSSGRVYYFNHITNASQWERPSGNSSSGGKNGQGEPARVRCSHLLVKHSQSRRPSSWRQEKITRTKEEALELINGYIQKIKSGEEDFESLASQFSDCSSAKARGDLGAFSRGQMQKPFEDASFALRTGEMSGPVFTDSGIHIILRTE

CC[C@@H](CO)Nc1nc(NCc2ccccc2)c2ncn(C(C)C)c2n1
inactive: all assays above
